Legend:
Test in all cases: log2 ratio of Biotin-Ahx-Ub-VS probe labelling (fragment/DMSO); higher = less target engagement (more negative = stronger competition), active = hit call of the paper (q ≤ 0.05, log2 ratio ≤ -1)
Details in all cases: compound concentration: 200 uM; treatment time: 3 h
[1] = target: T1, USP19 (UniProt O94966)
T1 sequence (whole entry): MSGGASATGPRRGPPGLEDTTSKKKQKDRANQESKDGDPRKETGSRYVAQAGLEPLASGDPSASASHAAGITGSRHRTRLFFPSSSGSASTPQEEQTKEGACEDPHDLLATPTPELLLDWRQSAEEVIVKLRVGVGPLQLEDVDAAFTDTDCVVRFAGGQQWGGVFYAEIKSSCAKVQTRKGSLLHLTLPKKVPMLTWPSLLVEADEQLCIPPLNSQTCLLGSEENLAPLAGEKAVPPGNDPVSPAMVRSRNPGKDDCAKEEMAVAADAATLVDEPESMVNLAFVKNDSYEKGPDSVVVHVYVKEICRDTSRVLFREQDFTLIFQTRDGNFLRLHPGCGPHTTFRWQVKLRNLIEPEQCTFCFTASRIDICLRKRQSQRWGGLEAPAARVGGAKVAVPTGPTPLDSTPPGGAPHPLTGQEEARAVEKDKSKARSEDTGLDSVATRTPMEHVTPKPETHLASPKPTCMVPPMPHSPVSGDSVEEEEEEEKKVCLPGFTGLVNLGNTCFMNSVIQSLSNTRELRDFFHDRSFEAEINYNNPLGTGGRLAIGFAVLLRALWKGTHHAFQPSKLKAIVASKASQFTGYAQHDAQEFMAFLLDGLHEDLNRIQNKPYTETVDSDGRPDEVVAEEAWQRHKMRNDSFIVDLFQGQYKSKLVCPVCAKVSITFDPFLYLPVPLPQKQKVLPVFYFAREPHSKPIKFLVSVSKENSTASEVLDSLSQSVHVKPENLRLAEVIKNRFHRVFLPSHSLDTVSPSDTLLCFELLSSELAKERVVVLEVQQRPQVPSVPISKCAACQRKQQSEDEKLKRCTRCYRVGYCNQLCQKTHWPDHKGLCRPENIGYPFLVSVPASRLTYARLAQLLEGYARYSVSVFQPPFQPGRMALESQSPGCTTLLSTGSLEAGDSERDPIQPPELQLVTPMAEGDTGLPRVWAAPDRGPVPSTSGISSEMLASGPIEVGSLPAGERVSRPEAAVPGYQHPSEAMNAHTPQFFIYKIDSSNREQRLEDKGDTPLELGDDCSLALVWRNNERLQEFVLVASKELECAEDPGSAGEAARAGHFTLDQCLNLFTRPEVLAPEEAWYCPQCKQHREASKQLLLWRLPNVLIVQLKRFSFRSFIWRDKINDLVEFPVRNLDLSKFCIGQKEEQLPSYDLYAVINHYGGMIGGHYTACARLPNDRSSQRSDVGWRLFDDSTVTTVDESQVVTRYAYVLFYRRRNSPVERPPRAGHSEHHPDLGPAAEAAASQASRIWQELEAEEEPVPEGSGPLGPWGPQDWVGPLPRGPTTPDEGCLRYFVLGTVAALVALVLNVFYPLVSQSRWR
Outline: (§1)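 Fragment (200 µM) or vehicle was incubated for 3 h with triplicate HEK293T lysate samples of 495 µg, which were then treated with Biotin-Ahx-Ub-VS at 0.5 µM final for 1 h. Labelled DUBs were enriched on NeutrAvidin, digested with LysC and trypsin, and analysed by diaPASEF LC-MS/MS. Values are average log2 fragment/vehicle ratios from an unpaired t-test on global-median-normalised Spectronaut label-free quantities, using proteins with ≥2 unique peptides.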

[2] = target: T2, USP22 (UniProt Q9UPT9)
T2 sequence (whole entry): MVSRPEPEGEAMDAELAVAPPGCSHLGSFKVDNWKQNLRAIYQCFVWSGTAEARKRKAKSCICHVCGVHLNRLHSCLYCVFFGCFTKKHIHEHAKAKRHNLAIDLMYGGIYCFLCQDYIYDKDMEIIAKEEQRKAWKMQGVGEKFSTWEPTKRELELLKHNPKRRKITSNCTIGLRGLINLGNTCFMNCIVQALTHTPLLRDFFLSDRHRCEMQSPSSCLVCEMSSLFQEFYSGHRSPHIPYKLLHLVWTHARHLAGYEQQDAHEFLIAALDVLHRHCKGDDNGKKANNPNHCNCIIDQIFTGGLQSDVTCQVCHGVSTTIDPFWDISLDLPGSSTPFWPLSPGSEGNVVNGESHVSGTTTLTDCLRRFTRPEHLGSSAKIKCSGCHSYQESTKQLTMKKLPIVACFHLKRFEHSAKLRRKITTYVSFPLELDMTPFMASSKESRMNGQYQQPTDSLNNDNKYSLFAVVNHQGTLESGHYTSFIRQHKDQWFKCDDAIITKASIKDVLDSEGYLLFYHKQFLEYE
Outline: as §1

[3] = target: USP24 (UniProt Q9UPU5)
Outline: as §1

[4] = target: T3, USP25 (UniProt Q9UHP3)
T3 sequence (whole entry): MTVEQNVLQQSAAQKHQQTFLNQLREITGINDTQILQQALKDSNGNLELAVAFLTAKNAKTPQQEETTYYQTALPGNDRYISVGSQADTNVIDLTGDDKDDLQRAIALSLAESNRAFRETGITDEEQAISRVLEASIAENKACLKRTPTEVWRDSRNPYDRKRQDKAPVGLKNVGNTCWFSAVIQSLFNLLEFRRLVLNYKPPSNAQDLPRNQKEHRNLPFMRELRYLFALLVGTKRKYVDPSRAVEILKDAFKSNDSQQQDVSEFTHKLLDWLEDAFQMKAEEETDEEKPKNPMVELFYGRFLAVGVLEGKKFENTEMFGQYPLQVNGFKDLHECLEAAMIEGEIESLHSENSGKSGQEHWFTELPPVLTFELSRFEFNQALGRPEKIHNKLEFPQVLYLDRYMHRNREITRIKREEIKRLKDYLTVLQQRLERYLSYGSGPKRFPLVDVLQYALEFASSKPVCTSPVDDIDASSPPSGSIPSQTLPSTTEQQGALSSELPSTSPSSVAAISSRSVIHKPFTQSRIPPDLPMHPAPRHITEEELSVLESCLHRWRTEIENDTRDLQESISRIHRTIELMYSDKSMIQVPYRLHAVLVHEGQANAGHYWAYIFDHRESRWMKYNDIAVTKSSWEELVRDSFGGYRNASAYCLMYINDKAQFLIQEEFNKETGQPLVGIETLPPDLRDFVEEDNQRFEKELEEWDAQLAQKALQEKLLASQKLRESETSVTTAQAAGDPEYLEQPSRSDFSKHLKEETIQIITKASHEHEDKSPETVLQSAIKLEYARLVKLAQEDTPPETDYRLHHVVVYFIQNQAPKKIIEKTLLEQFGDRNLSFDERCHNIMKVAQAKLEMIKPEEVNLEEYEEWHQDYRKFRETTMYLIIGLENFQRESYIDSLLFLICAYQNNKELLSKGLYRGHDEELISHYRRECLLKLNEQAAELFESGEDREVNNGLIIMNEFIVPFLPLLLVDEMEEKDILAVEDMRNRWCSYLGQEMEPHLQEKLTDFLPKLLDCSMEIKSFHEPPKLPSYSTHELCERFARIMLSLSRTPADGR
Outline: as §1

[5] = target: T4, USP28 (UniProt Q96RU2)
T4 sequence (whole entry): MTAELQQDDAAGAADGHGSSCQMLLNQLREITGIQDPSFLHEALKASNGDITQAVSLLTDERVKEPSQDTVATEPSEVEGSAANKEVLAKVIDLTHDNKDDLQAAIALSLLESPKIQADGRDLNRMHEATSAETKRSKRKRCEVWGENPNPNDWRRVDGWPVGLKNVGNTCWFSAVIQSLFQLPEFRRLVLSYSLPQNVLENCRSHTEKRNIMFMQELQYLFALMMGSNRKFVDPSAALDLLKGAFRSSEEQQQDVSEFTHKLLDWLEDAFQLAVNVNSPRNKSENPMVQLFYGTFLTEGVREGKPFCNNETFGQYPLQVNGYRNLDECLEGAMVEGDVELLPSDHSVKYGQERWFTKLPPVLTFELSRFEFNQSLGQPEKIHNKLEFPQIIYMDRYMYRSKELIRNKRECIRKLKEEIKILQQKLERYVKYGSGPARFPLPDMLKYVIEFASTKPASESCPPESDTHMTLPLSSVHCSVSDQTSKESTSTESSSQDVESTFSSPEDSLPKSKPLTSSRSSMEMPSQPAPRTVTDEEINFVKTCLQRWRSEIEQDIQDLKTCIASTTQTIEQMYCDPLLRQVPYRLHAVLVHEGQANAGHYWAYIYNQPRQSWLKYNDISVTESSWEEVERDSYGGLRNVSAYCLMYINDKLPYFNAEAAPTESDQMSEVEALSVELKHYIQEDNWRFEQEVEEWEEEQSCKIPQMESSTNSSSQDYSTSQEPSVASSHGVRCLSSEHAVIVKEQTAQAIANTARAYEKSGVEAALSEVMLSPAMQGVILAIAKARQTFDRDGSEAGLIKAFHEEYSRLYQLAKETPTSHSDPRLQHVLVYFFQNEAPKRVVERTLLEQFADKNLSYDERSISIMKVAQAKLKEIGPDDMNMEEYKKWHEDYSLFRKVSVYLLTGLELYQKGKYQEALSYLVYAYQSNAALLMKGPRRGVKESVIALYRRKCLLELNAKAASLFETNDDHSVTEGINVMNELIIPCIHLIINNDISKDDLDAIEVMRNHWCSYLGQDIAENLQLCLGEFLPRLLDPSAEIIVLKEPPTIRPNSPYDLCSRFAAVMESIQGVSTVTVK
Outline: as §1

Measured: log2 ratio of Biotin-Ahx-Ub-VS probe labelling

USP24, sequence (Q9UPU5 whole entry): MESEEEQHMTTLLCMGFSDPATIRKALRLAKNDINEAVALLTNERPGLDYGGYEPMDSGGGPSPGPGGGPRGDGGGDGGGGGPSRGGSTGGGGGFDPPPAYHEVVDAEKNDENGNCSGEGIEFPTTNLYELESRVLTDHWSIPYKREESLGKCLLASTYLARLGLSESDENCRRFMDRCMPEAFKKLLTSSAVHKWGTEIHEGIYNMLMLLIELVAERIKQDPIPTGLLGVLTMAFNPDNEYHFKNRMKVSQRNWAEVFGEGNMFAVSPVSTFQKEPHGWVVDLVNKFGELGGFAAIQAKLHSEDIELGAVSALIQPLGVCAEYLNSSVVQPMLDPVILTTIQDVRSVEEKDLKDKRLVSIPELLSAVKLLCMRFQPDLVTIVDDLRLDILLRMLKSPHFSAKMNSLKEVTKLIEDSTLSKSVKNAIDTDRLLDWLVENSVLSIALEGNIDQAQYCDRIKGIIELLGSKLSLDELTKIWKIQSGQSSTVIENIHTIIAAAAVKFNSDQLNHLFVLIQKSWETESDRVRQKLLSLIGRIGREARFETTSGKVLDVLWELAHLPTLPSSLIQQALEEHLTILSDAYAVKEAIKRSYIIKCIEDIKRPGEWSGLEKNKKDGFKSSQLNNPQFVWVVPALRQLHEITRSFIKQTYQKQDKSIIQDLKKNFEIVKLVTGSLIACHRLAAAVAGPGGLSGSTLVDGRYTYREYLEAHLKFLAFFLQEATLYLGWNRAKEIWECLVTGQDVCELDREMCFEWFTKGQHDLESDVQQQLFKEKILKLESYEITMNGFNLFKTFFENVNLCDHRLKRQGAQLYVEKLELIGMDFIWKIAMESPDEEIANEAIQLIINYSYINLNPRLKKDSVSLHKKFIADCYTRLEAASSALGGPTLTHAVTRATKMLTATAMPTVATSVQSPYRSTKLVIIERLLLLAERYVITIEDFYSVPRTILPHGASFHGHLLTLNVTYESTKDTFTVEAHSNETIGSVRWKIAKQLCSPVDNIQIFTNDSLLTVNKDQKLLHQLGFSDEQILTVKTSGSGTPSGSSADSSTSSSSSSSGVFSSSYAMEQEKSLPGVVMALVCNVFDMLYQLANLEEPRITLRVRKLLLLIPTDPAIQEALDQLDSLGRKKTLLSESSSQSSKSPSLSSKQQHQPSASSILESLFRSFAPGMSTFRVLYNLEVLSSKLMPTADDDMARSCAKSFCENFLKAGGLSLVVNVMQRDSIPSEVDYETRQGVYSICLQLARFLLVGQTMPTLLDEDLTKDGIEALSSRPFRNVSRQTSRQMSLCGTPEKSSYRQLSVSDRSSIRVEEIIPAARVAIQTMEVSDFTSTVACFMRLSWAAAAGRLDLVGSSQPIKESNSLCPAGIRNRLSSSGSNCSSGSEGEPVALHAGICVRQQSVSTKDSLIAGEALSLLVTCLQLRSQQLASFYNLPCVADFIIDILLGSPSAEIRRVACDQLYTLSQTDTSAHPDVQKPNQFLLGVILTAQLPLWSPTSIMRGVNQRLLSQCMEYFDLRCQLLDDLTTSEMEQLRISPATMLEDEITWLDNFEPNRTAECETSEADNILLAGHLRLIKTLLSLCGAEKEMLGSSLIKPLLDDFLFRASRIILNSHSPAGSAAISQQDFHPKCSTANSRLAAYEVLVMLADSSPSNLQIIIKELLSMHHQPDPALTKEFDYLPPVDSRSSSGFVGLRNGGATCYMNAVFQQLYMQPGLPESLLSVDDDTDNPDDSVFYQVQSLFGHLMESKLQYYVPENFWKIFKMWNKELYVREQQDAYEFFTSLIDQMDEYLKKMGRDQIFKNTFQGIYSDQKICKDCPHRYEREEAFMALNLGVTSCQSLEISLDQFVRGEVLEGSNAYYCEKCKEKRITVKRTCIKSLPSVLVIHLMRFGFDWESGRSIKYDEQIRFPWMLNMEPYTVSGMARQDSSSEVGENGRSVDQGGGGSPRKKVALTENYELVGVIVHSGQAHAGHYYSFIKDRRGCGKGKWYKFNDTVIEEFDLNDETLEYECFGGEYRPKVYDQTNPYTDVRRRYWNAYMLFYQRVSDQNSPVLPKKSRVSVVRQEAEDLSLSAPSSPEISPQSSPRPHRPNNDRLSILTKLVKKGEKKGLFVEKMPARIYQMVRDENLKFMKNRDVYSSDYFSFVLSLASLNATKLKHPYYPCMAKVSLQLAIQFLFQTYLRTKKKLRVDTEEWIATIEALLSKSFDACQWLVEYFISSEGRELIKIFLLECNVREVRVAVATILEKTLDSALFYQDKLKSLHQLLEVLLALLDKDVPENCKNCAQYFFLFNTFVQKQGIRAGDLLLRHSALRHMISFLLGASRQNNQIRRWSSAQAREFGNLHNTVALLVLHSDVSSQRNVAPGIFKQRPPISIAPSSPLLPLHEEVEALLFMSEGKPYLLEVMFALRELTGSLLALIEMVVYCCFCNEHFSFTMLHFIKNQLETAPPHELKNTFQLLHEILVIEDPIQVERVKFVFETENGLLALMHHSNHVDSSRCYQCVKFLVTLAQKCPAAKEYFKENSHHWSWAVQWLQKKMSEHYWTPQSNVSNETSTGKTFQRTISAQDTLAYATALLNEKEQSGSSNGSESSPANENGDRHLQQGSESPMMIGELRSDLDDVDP

O=C(CCl)N1CCC(c2noc3cc(F)ccc23)CC1
inactive: [1] -0.49 | [2] -0.492 | [3] -0.986 | [4] -0.302 | [5] -0.607

Source: the supplement of paper PMC11732987, “Enantioselective OTUD7B fragment discovery through chemoproteomics screening and high-throughput optimisation” (Communications Chemistry, 2025)
